Assay results taken from a collection of fitness landscapes (doi:10.1126/science.1257360).
Over roughly 140,000 sequences, “enrichment ratio after two sorts for PhoP signalling” has its median near 0; the highest 2% begin near 11. For the sample, the highest values were picked, then their nearest neighbours and some sequences at random.

B1: PhoQ; a variant is named by its letters at X, in order, P23837 (parent)
chain: MKKLLRLFFPLSLRVRFLLATAAVVLVLSLAYGMVALIGYSVSFDKTTFRLLRGESNLFYTLAKWENNKLHVELPENIDKQSPTMTLIYDENGQLLWAQRDVPWLMKMIQPDWLKSNGFHEIEADVNDTSLLLSGDHSIQQQLQEVREDDDDAEMTHSVAVNVYPATSRMPKLTIVVVDTIPVELKSSYMVWSWFIYVLSANLLLVIPLLWVAAWWSLRPIEALAKEVRELEEHNRELLNPATTRELTSLVRNLNRLLKSERERYDKYRTTLTDLTHSLKTPLXXLQXXLRSLRSEKMSVSDAEPVMLEQISRISQQIGYYLHRASMRGGTLLSRELHPVAPLLDNLTSALNKVYQRKGVNISLDISPEISFVGEQNDFVEVMGNVLDNACKYCLEFVEISARQTDEHLYIVVEDDGPGIPLSKREVIFDRGQRVDTLRPGQGVGLAVAREITEQYEGKIVAGESMLGGARMEVIFGRQHSAPKDE

Variants of: B1
Assay: enrichment ratio after two sorts for PhoP signalling (ratio (wild type AVST 3.29)); higher = more functional
Details: with PhoP (E. coli)

Row | Variant | enrichment ratio
1 | NSEV | ≤ 0.25
2 | GKAT | ≤ 0.25
3 | WHGN | ≤ 0.25
4 | NVPF | ≤ 0.25
5 | MEFQ | 3.08
6 | QEFA | 0.476
7 | QGRA | ≤ 0.25
8 | QGWI | 22.5
9 | QEWS | 13.4
10 | QPWS | ≤ 0.25
11 | QRWS | ≤ 0.25
12 | STYI | ≤ 0.25
13 | MAFE | 8.88
14 | QEYI | 13.9
15 | QGDS | ≤ 0.25
16 | MAFQ | 24.4
17 | RMEL | ≤ 0.25
18 | DLMW | ≤ 0.25
19 | PLYK | ≤ 0.25
20 | KDVS | ≤ 0.25
21 | RYGQ | ≤ 0.25
22 | QQYQ | ≤ 0.25
23 | NKEY | ≤ 0.25
24 | TTLW | ≤ 0.25
25 | VACH | ≤ 0.25
26 | ISIQ | ≤ 0.25

Row | Variant | enrichment ratio
27 | QGGS | 14.5
28 | FCWE | ≤ 0.25
29 | FFGS | ≤ 0.25
30 | QPGS | ≤ 0.25
31 | QGWE | 14.3
32 | FFWE | ≤ 0.25
33 | FTRQ | ≤ 0.25
34 | DCTH | ≤ 0.25
35 | VFMI | ≤ 0.25
36 | SHFN | ≤ 0.25
37 | FRIN | ≤ 0.25
38 | MMTC | ≤ 0.25
39 | KSTC | ≤ 0.25
40 | KSSA | ≤ 0.25
41 | TSSC | 12.8
42 | TVTC | 14.5
43 | NSSC | ≤ 0.25
44 | TSSA | 11.3
45 | TSNK | ≤ 0.25
46 | KSSC | ≤ 0.25
47 | TSTC | 17.2
48 | SPTC | ≤ 0.25
49 | FSSA | ≤ 0.25
50 | NVLH | ≤ 0.25
51 | LSRG | ≤ 0.25
52 | REYW | ≤ 0.25

Row | Variant | enrichment ratio
53 | PQTM | ≤ 0.25
54 | TVEK | 13.3
55 | PVEK | ≤ 0.25
56 | SPEK | ≤ 0.25
57 | PFML | ≤ 0.25
58 | SGNG | ≤ 0.25
59 | AKIM | 4.82
60 | TKIS | 4.17
61 | TKQV | 4.75
62 | TKIV | 11.9
63 | MKIM | ≤ 0.25
64 | TKIM | 15.1
65 | SEYW | ≤ 0.25
66 | QMAQ | ≤ 0.25
67 | QWLW | ≤ 0.25
68 | LLLD | ≤ 0.25
69 | NKIV | ≤ 0.25
70 | AKLA | 5.14
71 | TKLA | 4.75
72 | AKLS | 13.1
73 | TKLS | 19.9
74 | AILS | 9.63
75 | MKLS | ≤ 0.25
76 | QRQP | ≤ 0.25
77 | INTT | ≤ 0.25
78 | NEQM | ≤ 0.25

Row | Variant | enrichment ratio
79 | MEQI | ≤ 0.25
80 | TEQA | 13.7
81 | TEQM | 17.8
82 | NEQI | ≤ 0.25
83 | TEHN | 11.9
84 | YYHN | ≤ 0.25
85 | MEHN | ≤ 0.25
86 | TEQP | ≤ 0.25
87 | TEQH | 3.62
88 | AQQM | ≤ 0.25
89 | TEQI | 15
90 | LPHR | ≤ 0.25
91 | ADGW | ≤ 0.25
92 | NDRR | ≤ 0.25
93 | IIAQ | ≤ 0.25
94 | SFDP | ≤ 0.25
95 | VFVP | ≤ 0.25
96 | IQIY | ≤ 0.25
97 | QEQY | ≤ 0.25
98 | AKQI | ≤ 0.25
99 | AQIY | 24
100 | AQQI | 14.3
101 | TEQY | 12.5
102 | TEGY | 1.36
103 | TEEN | 3.06
104 | TEQN | 34.8

Row | Variant | enrichment ratio
105 | ADQI | ≤ 0.25
106 | TEYM | ≤ 0.25
107 | WQIY | ≤ 0.25
108 | DNYP | ≤ 0.25
109 | EFNV | ≤ 0.25
110 | FGIV | 2.4
111 | ALMP | ≤ 0.25
112 | MHTV | ≤ 0.25
113 | FMAD | ≤ 0.25
114 | GMNN | ≤ 0.25
115 | WNWL | ≤ 0.25
116 | SSSK | ≤ 0.25
117 | STSI | 8.26
118 | SGSK | ≤ 0.25
119 | SSSI | 15.2
120 | SGSI | 15.9
121 | SSSR | ≤ 0.25
122 | SPTG | ≤ 0.25
123 | KSTG | ≤ 0.25
124 | TVTG | 15.3
125 | SQSI | 16.7
126 | SGDH | ≤ 0.25
127 | SRSI | ≤ 0.25
128 | MQVF | 1.6
129 | KTET | ≤ 0.25
130 | FTCL | 9.73

Row | Variant | enrichment ratio
131 | RLFE | ≤ 0.25
132 | YKMG | ≤ 0.25
133 | LISD | ≤ 0.25
134 | KSSI | ≤ 0.25
135 | TLSI | 18.6
136 | FSSI | 0.692
137 | NVSI | ≤ 0.25
138 | SESI | 12.7
139 | LLSI | ≤ 0.25
140 | SPSI | ≤ 0.25
141 | SESR | 4.3
142 | TSSI | 19.5
143 | DDSI | ≤ 0.25
144 | TVSI | 17.4
145 | VLSI | ≤ 0.25
146 | DSES | ≤ 0.25
147 | NHHT | ≤ 0.25
148 | VGTA | ≤ 0.25
149 | EQHP | ≤ 0.25
150 | LVPM | ≤ 0.25
151 | QFFS | ≤ 0.25
152 | TTNV | 7.65
153 | PFAG | ≤ 0.25
154 | DGGW | ≤ 0.25
155 | KLSI | ≤ 0.25
